Screens from PubChem BioAssay.
Compounds with a hit are over-represented: about 3.2% of the library has one in this group of screens.
LGR2 inh – blocks bursicon-induced cAMP signaling via Drosophila LGR2. HEK293 LGR2, CRE-luciferase, bursicon-stimulated, 4 h. inhibition, % at 9.99 µM. 380,000 compounds, 0.35% hits. AID 720647;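 active = drop in luminescence signal, shown as inhibition above about 50% in the replicate tests, limit read from the data, passing the limit was not always enough; inconclusive = probably only some replicates passing the limit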;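 note: agonist challenge used bursicon conditioned medium at about half maximal strength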
EWS-Fli block – blocks EWS/Fli oncoprotein-driven transcription; AID 651661; 350,000 compounds, 0.67% hits; inhibition, % at 12.6 µM; A673 NR0B1-luciferase reporter, viability-normalised;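 active = mean inhibition of at least 50% after viability correction, with every replicate also passing that limit; inconclusive = mean reaches 50% but only one of two replicates passes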;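 note: firefly luciferase signal divided by Alamar Blue viability fluorescence both relative to DMSO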
TWEAK Fn14 block – inhibitors of TWEAK-Fn14 interaction signaling; inhibition, % at 10 µM; TWEAK-stimulated Fn14 reporter cells, luciferase luminescence, 8 h; 360,000 compounds, 2% hits; in the data active = inhibition above about 50%
TROY signal inh – inhibitors of TROY-dependent NF-kB signaling | Q293 LMP1-TROYcd NF-kB luciferase reporter, 4 h | 360,000 compounds, 0.98% hits | inhibition, % at 10 µM;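 active = compounds whose plate-normalised and pattern-corrected inhibition of the luciferase reporter signal at the single screening dose is 50% or more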
LMP1 NFkB inh – Epstein-Barr LMP1 NF-kappaB reporter inhibition | LMP1-induced NF-kappaB luciferase reporter cells, luminescence | inhibition, % at 12.5 µM | 350,000 compounds, 0.69% hits | AID 504558; in the data active = inhibition above about 41%; inconclusive = no clear call, values can overlap the other calls
PAX8 inh HTS – inhibitors of PAX8 transcriptional activity in RMG-I cells | RMG-I TPO-luciferase reporter, SteadyGlo, 24 h | inhibition, % at 12.6 µM | 360,000 compounds, 1.2% hits | AID 652154;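 active = mean replicate inhibition at least 60% with every replicate also reaching 60%; inconclusive = only one of the two criteria is met; inactive = mean below 60% and not all replicates reaching 60%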;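 note: luciferase light reporting Pax8 driven TPO promoter activity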
Numbers stand for hits.

COc1ccc(N2CCN(CCNC(=O)c3c(C)cc(=O)oc3C)CC2)cc1 was read as LGR2 inh inactive, TWEAK Fn14 block inactive, TROY signal inh inactive and LMP1 NFkB inh 51.
CC(=O)Nc1ccc(NC(=O)c2ccc(N(Cc3ccccc3C)S(C)(=O)=O)cc2)cc1 was read as LGR2 inh inactive, EWS-Fli block inactive, TWEAK Fn14 block 86, TROY signal inh inactive, LMP1 NFkB inh inactive and PAX8 inh HTS inactive.
Screening O=C(C[C@H]1CC[C@H]2[C@@H](COC[C@H](O)CN2Cc2ccc(Oc3ccccc3)cc2)O1)N1CCN(c2ccccc2)CC1 returned LGR2 inh inactive, EWS-Fli block inactive and PAX8 inh HTS inactive.
`CCCc1cn(CC[C@@H]2CC[C@H](NC(=O)Cc3cccnc3)[C@@H](CO)O2)nn1` gave LGR2 inh inactive, EWS-Fli block inactive and PAX8 inh HTS inactive.
For Cc1coc2c1C(=O)C(=O)c1c-2ccc2c(C)cccc12 the results were TWEAK Fn14 block inactive, TROY signal inh inactive and LMP1 NFkB inh 78.5.
CCc1ccc(OCC(=O)NNC(=O)C2CCN(c3ncnc4sc(C)c(C)c34)CC2)cc1 was read as LGR2 inh inactive, EWS-Fli block inactive, TWEAK Fn14 block inactive, TROY signal inh inactive, LMP1 NFkB inh inactive and PAX8 inh HTS inactive.
Screening CC(C)Cc1ccc(-c2cc3nc(NCCc4ccc(S(N)(=O)=O)cc4)ccn3n2)cc1 returned LGR2 inh inactive, EWS-Fli block inactive, TWEAK Fn14 block 54, TROY signal inh inactive and PAX8 inh HTS inactive.
COc1c(Br)cc([N+](=O)[O-])c(OC)c1C(=O)NC(=O)Nc1c(Cl)cccc1Cl was read as LGR2 inh inactive, EWS-Fli block inactive, TWEAK Fn14 block inactive, TROY signal inh inactive, LMP1 NFkB inh inactive and PAX8 inh HTS inactive.
Screening CC1(C)CC(N2CCN(Cc3ccccc3)CC2)=CC(=[N+]2CCCCC2)C1 returned LGR2 inh inactive, EWS-Fli block inactive, TWEAK Fn14 block inactive, TROY signal inh inactive, LMP1 NFkB inh inactive and PAX8 inh HTS 69.
Screening COCC#Cc1cnc2c(c1)C(=O)N([C@@H](C)CO)C[C@@H](C)[C@@H](CN(C)C(=O)C1CC1)O2 returned LGR2 inh inactive and EWS-Fli block inactive.
`O=C(COc1ccc(CO)cc1Cl)Nc1ccc(F)cc1` gave TWEAK Fn14 block 63, TROY signal inh inactive, LMP1 NFkB inh inactive and PAX8 inh HTS inactive.
`Fc1cccc(Cl)c1/C=N/n1c(-c2cccnc2)n[nH]c1=S` gave LGR2 inh inactive, EWS-Fli block inactive, TWEAK Fn14 block inactive, TROY signal inh inactive, LMP1 NFkB inh 52 and PAX8 inh HTS inactive.
O=C(C[C@@H]1CC[C@H]2[C@@H](COC[C@@H](O)CN2Cc2ccc(Oc3ccccc3)cc2)O1)N1CCN(c2ccccc2)CC1 was read as LGR2 inh inactive, EWS-Fli block inactive and PAX8 inh HTS 64.
For O=C(Cc1cccnc1)N1CC(=O)N2[C@H](CO)[C@H](c3ccc(C4=CCCCC4)cc3)[C@@H]2C1 the results were LGR2 inh inactive, EWS-Fli block inactive and PAX8 inh HTS inactive.
For CCOc1cc(CNc2ccc3c(c2)OCCO3)cc(Br)c1OC the results were TWEAK Fn14 block 94, TROY signal inh 85 and LMP1 NFkB inh inactive.
Screening Fc1cccc(F)c1/C=C/c1ccc2ccccc2n1 returned LGR2 inh 67, TWEAK Fn14 block inactive, TROY signal inh inactive, LMP1 NFkB inh inactive and PAX8 inh HTS inactive.
Screening Cc1ccc(S(=O)(=O)N2CCC[C@H]2C(=O)Nc2ccccc2C)cc1 returned LGR2 inh inactive, EWS-Fli block inactive, TWEAK Fn14 block inactive, TROY signal inh inactive, LMP1 NFkB inh 70.2 and PAX8 inh HTS inactive.
Screening CCC(=O)N1C[C@H](C)[C@H](OC)CN(C)C(=O)c2ccc(NC(=O)NC(C)C)cc2OC[C@H]1C returned LGR2 inh inactive and EWS-Fli block inactive.
O=C(Cc1cccnc1)N1CC2(C1)[C@@H](c1ccccc1)[C@@H](CO)N2C(=O)C1CCC1 was read as LGR2 inh inactive, EWS-Fli block inactive and PAX8 inh HTS inactive.
For C[C@@H]1CN([C@H](C)CO)C(=O)c2cc(C#CCN(C)C)cnc2O[C@@H]1CN(C)C(=O)c1cnccn1 the results were LGR2 inh inactive, EWS-Fli block inactive and PAX8 inh HTS inactive.
